Laboratory results taken from PubChem BioAssay (NCATS).
Records with an inconclusive call do not appear. The source made the active and inactive calls. Calls follow the shape of the dose curve; as a rule, active = well fitted inhibition curve with a large enough effect; inconclusive = small, poorly fitted or top-dose-only effect; inactive = flat fitted curve, though single readings scatter.

Assays:
Experiment in all cases: qHTS profiling for inhibitors of Plasmodium falciparum proliferation (AID 504749); also: nearly all actives have a fitted effect of over 60% in size
Details in all cases: P. falciparum in erythrocytes, SYBR Green DNA, 72 h; series mostly up to 28.7 µM
[1] = system: CP262
Procedure, shortened: (§1)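 P. falciparum-infected erythrocytes (0.3% parasitemia, 2.5% hematocrit) incubated with compound 72 h at 37 C, 5% CO2. Parasite DNA detected by SYBR Green after lysis, overnight at room temperature; normalised to 0.29 uM artemisinin and DMSO.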

[2] = system: CP265
Procedure, shortened: as §1

[3] = system: CP266
Procedure, shortened: as §1

[4] = system: CP268
Procedure, shortened: as §1

[5] = system: CP269
Procedure, shortened: as §1

[6] = system: CP286
Procedure, shortened: as §1

[7] = system: CP291
Procedure, shortened: as §1

[8] = system: CP297
Procedure, shortened: as §1

[9] = system: CP305
Procedure, shortened: as §1

[10] = system: CP315
Procedure, shortened: as §1

[11] = system: CP325
Procedure, shortened: as §1

[12] = system: CP329
Procedure, shortened: as §1

[13] = system: CP335
Procedure, shortened: as §1

[14] = system: DFO2036
Procedure, shortened: as §1

[15] = system: DIV14
Procedure, shortened: as §1

[16] = system: DIV17
Procedure, shortened: as §1

[17] = system: DIV30
Procedure, shortened: as §1

[18] = system: Dd2
Procedure, shortened: as §1

[19] = system: ECU
Procedure, shortened: as §1

[20] = system: FAB9
Procedure, shortened: as §1

[21] = system: GB4
Procedure, shortened: as §1

[22] = system: HB3
Procedure, shortened: as §1

[23] = system: ICS
Procedure, shortened: as §1

[24] = system: JCK
Procedure, shortened: as §1

[25] = system: N140
Procedure, shortened: as §1

[26] = system: P93_24
Procedure, shortened: as §1

[27] = system: P94_40
Procedure, shortened: as §1

[28] = system: PAD
Procedure, shortened: as §1

[29] = system: PC15
Procedure, shortened: as §1

[30] = system: PC26
Procedure, shortened: as §1

[31] = system: PC49
Procedure, shortened: as §1

[32] = system: SC27B
Procedure, shortened: as §1

[33] = system: TAB109
Procedure, shortened: as §1

[34] = system: TAB113
Procedure, shortened: as §1

[35] = system: TAB165
Procedure, shortened: as §1

Measured: Potency

CN1[C@@H]2CC(OC(=O)[C@@H](CO)c3ccccc3)C[C@@H]1[C@H]1O[C@H]12 (stereo not given in full)
inactive: [1] | [2] | [3] | [4] | [5] | [6] | [7] | [8] | [9] | [10] | [11] | [12] | [13] | [14] | [15] | [16] | [17] | [18] | [19] | [20] | [21] | [22] | [23] | [24] | [25] | [26] | [27] | [28] | [29] | [30] | [31] | [32] | [33] | [34] | [35]
